In the supplement of paper PMC10127200:
Where a name gives a salt, the structure may show the parent alone.

Key:
Assay in all cases: Euclidean distance of Cell Painting phenotypic profile (signed KS, 77 features) to DMSO centroid (dimensionless distance); higher = stronger phenotypic change vs DMSO (phenoactivity)
Conditions in all cases: 48 h; 5 or 10 uM (library dependent)
[1] = tested on: 786-O
Outline: (§1)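 At 10 or 5 uM, as set by the library, and 0.1% DMSO final, compounds were applied for 48 h to five cancer lines and one healthy fibroblast line. Stained cells were imaged confocally at 20X in 9 fields per well, and Harmony extracted 77 features scored as signed Kolmogorov-Smirnov statistics against vehicle wells on the same plate. Profiles underwent plate-position correction, correlation weighting and replicate averaging at the top dose. Phenoactivity is the Euclidean distance from each such profile to the median vehicle profile.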

[2] = tested on: A549
Outline: as §1

[3] = tested on: DU145
Outline: as §1

[4] = tested on: FB
Outline: as §1

[5] = tested on: HEPG2
Outline: as §1

[6] = tested on: OVCAR4
Outline: as §1

| SMILES | Euclidean distance [1] | Euclidean distance [2] | Euclidean distance [3] | Euclidean distance [4] | Euclidean distance [5] | Euclidean distance [6] |
| --- | --- | --- | --- | --- | --- | --- |
| CC(=O)O[C@H]1C[C@H](O[C@H]2[C@@H](O)C[C@H](O[C@H]3[C@@H](O)C[C@H](O[C@H]4CC[C@@]5(C)[C@H](CC[C@@H]6[C@@H]5C[C@@H](O)[C@]5(C)[C@@H](C7=CC(=O)OC7)CC[C@]65O)C4)O[C@@H]3C)O[C@@H]2C)O[C@H](C)[C@H]1O[C@@H]1O[C@H](CO)[C@@H](O)[C@H](O)[C@H]1O [Lanatoside C] | 6.1 | 5.41 | 7.41 | 3.88 | 2.69 | 6.46 |
| CC(=O)O[C@H]1CC[C@H]2[C@@H]3CCC4=CC(=O)CCC4=C3C=C[C@]12C [Trenbolone acetate] | 0.864 | 0.493 | 1.04 | 0.72 | 1.19 | 0.778 |
| Clc1ccc(C(OCCN2CCCCC2)c2ccccc2)cc1 (centres undefined) [Cloperastine hydrochloride] | 0.838 | 1.16 | 1.16 | 0.914 | 1.43 | 1.16 |
| CNC(C)Cc1ccccc1OC (centres undefined) [Methoxyphenamine Hydrochloride] | 0.913 | 1.83 | 0.725 | 1.38 | 0.34 | 2.5 |
| CNCC(=O)c1ccc(O)c(O)c1 [Adrenalone HCl] | 1.06 | 0.418 | 1.18 | 1.16 | 0.892 | 0.981 |
| N#Cc1ccc(N2CCC[C@@H]2[C@@H](O)C(F)(F)F)cc1C(F)(F)F [Ligandrol (LGD-4033. VK-5211)] | 1.52 | 1.1 | 0.95 | 1.1 | 0.87 | 1.15 |
| O=C(O)CCCc1ccc(N(CCCl)CCCl)cc1 [Chloroambucil] | 2.21 | 1.7 | 0.964 | 1.7 | 0.893 | 1.49 |
| O=[N+]([O-])/C=C/c1ccc2c(c1)OCO2 | 4.42 | 2.25 | 0.868 | 2.39 | 0.782 | 2.34 |
| C=C1[C@@H](C)[C@H]2[C@H](Cc3ccccc3)NC(=O)[C@]23[C@H](OC(C)=O)/C=C/[C@@](C)(O)C(=O)[C@@H](C)C/C=C/[C@H]3[C@@H]1O [Cytochalasin D] | 4.23 | 3.63 | 3.2 | 4.07 | 2.24 | 3.87 |
| CC1(C)C(C=C(Cl)Cl)C1C(=O)OCc1cccc(Oc2ccccc2)c1 (centres undefined) [Permethrin] | 1.12 | 0.946 | 1.16 | 0.816 | 0.999 | 1.43 |
| Cc1ncc(CNC(=O)N(CCCl)N=O)c(N)n1 [Nimustine Hydrochloride] | 1.62 | 0.894 | 0.692 | 0.831 | 0.722 | 0.918 |
| O=C(O[C@H]1C[C@H]2CC[C@@H](C1)[N+]21CCCC1)C(O)(c1ccccc1)c1ccccc1 [Trospium chloride] | 0.712 | 0.693 | 0.879 | 0.927 | 0.66 | 1.39 |
| Cc1cc(O)ccc1Cl [Chlorocresol] | 0.894 | 0.612 | 0.527 | 0.762 | 0.668 | 1.1 |
| CCC1(C)CC(=O)NC(=O)C1 [Bemegride] | 0.845 | 0.616 | 0.948 | 0.603 | 0.381 | 0.793 |
